Screens deposited in PubChem BioAssay by National Center for Advancing Translational Sciences (NCATS).
This is a sample that favours compounds with a hit; in the whole collection about 3.1% have one here.
Tau FP inhib = qHTS for Inhibitors of Tau Fibril Formation, Fluorescence Polarization | Microtubule-associated protein tau (Homo sapiens), P10636 | Potency, µM (series often up to 57.7 µM), without a hit: at the highest dose activity, negative = inhibition, hits mostly inhibitors | AID 1468, 2008 | K18 P301L tau heparin fibrillization, Alexa594 FP, 6 h | hit rate 0.39% among 280,000; further: nearly all actives have a fitted effect of over 55% in size
Target sequence (P10636 561-689 P618L limits assumed): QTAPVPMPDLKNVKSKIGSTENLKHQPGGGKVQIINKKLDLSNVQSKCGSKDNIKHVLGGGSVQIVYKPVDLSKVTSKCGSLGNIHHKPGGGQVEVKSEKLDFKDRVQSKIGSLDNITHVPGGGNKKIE
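FP of Alexa 594-tau after heparin (20 uM) induction. Substrate: human K18 P301L, 15 uM unlabeled, 0.24 uM labeled. Buffer 100 mM sodium acetate pH 7. 6 hr, 37 C.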
Tau fibril ThT = qHTS for Inhibitors of Tau Fibril Formation, Thioflavin T Binding. Potency, µM (top dose mostly 57.4 µM), without a hit: top-dose activity, negative = inhibition, actives largely listed as inhibitors. recombinant tau K18 P301L, heparin-induced fibrillization, ThT fluorescence. hit rate 2.1% among 270,000; further: nearly all actives have a fitted effect of over 55% in size
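ThT emission at 510 nm, taken 1 hr after adding 30 uM dye, quantifies aggregates formed when 20 uM heparin acts on human tau K18 P301L for 6 hr at 37 C.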
GoLoco inh red = qHTS Assay for Inhibitors of RGS12 GoLoco Motif Activity (Red Fluorophore); AID 880, 2007; Gai1:RGS12 GoLoco peptide FP, rhodamine, 10 min; hit rate 0.44% among 230,000; Potency, µM (series often up to 61.6 µM), inactives show at the top dose activity, negative = inhibition, actives largely listed as inhibitors; active means well fitted inhibition curve with a large enough effect, not every such curve was filed as active; inactive means no such curve, though single readings can be large or run the other way; further: nearly all actives have a fitted effect of over 30% in size
Tau fluor cs = Counterscreen qHTS for Inhibitors of Tau Fibril Formation, Fluorescence Polarization | hit rate 0.93% among 280,000 | Potency, µM (highest dose often 57.7 µM), without a hit: at the top dose activity change, negative = decrease | tau K18 P301L Alexa594 fluorescence, heparin fibrillization; further: nearly all actives have a fitted effect of over 55% in size
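Human tau K18 P301L (15 uM unlabeled, 0.24 uM Alexa 594-labeled) in 100 mM sodium acetate pH 7 with 20 uM heparin, 6 hr at 37 C. ThT 30 uM added, 1 hr ambient; Alexa 594 FP and total fluorescence read at 555/632 nm.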
TRb SRC2 PPI = qHTS for Inhibitors of the Interaction of Thyroid Hormone Receptor and Steroid Receptor Coregulator 2; Thyroid hormone receptor beta (Homo sapiens), P10828; hit rate 0.065% among 280,000; TRbeta-SRC2 peptide binding, fluorescence polarization; receptor liganded with 1 µM T3; Potency, µM (titrated, usually from 106 µM), without a hit: at the top dose activity change, negative = inhibition, actives largely listed as inhibitors;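 further: plate controls were bound peptide for no effect and peptide without receptor for full effect; nearly all actives have a fitted effect of over 50% in size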
Target sequence (P10828 whole entry, looked up): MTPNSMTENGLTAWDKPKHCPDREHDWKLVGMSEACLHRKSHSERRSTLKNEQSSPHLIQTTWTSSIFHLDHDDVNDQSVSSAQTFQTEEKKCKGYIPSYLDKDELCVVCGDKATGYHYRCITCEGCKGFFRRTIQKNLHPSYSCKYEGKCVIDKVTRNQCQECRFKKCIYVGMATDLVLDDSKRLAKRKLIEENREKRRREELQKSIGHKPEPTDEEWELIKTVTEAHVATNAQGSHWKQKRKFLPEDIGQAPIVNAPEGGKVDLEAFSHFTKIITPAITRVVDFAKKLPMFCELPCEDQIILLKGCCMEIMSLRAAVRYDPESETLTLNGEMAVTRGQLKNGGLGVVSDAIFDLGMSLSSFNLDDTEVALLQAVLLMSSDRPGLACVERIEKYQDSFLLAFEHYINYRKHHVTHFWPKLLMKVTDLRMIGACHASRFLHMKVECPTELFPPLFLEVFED
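Decrease in fluorescence polarization of 20 nM Texas Red SRC2 coactivator peptide flagged inhibition of its binding to 0.6 uM TRb LBD; 1 uM T3 included, incubation 5 hr, ex 555/em 632 nm.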
TR SRC2 fluor cs = Total Fluorescence Counterscreen for Inhibitors of the Interaction of Thyroid Hormone Receptor and Steroid Receptor Coregulator 2; TRb/SRC2 Texas Red total fluorescence interference; Potency, µM (titrated, usually from 106 µM), inactives show at the highest dose fluorescence change, negative = quenching; hit rate 0.29% among 280,000; AID 1479, 2009; active means well fitted curve in either direction with a large enough effect; inconclusive means small, poorly fitted or top-dose-only effect
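Human TRb ligand-binding domain at 0.6 uM with 20 nM Texas Red SRC2 peptide in Tris buffer containing 1 uM T3 and 5% DMSO, incubated with compound 5 h at ambient temperature. Total fluorescence (555/632 nm) calculated as parallel + 2 × perpendicular.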
The depositor's hits bear a star; u = inconclusive; x = no result given; [ ] = remark or other dose. Unless noted, the call rests on the fitted dose curve; in most records, active means well fitted curve in the direction sought with a large enough effect; inconclusive means small, poorly fitted or top-dose-only effect, or another doubt; inactive means no such curve, though single readings can be large; an effect the other way counts as inactive or inconclusive. Unless noted, on the % scale 0 is the no-effect control and ±100 the full control effect; potency means the concentration at half of the fitted maximal effect.

SMILES	Tau FP inhib	Tau fibril ThT	GoLoco inh red	Tau fluor cs	TRb SRC2 PPI	TR SRC2 fluor cs
O=C(/C=C/c1ccccc1)c1cc(Br)ccc(=O)c1O	u	14µM*	95%	u	-8%	u
Cc1ccc(OCCCN2C(=O)C(=O)c3cccc(C)c32)cc1	3%	u	-12%	-12%	-10%	-6%
C=CCn1c(SCC(=O)NCc2ccco2)nc2sc3c(c2c1=O)CCCC3	-6%	7%	1%	-2%	5%	-4%
CCOC(=O)c1[nH]c2ccc(OC)cc2c1NC(=O)/C=C/c1ccc2c(c1)OCO2	-1%	-3%	-32%	-5%	7%	3%
O=C(N=Nc1c(O)[nH]c2ccccc12)c1cccs1	-14%	10µM*	-1%	-26%	1%	-15%
COc1ccccc1CNC(=O)CS(=O)Cc1nc(-c2ccc(OC)c(OC)c2)oc1C (centres undefined)	-6%	-12%	x	-19%	-18%	u
Cc1ccc(C(=O)c2ccc(C)cc2)cc1	-2%	3%	1%	2%	6%	3%
COc1ccc(/C=N/NC(=O)CNC(=O)COc2ccccc2)cc1	7%	-13%	2%	-3%	-18%	1%
COC(=O)C1CCN(Cc2ccc(OCCCN3CCN(c4ccc([N+](=O)[O-])cc4)CC3)cc2)CC1	8%	4µM*	1%	-8%	3%	-4%
CC(=O)c1cc(-c2ccc(F)cc2)n(CCC(=O)Nc2cc(C)[nH]n2)c1C	-2%	-2%	8%	-3%	-2%	1%
Cc1ccc(NC(=O)c2nc(S(C)(=O)=O)ncc2N(Cc2ccco2)Cc2ccco2)cc1C	-6%	-7%	x	-13%	-4%	6%
COc1c(O)c(O)cc2c1oc1c3cc(C)ccc3oc(=O)c21	u	8.9µM*	-17%	10µM*[quencher]	10%	u
COCCNC(=O)c1ccc(-n2c(-c3ccccc3)cc3c2CCCCC3)cc1	25µM*	-9%	x	u	4%	6%
CCOC(=O)Cc1nnc(NC(=O)CSc2ccccc2)s1	-1%	-15%	1%	-12%	-9%	1%
Cc1cccc(Nc2nc(-c3ccccc3)nc3ccccc23)c1	8.9µM*	-9%	x	6.3µM*[quencher]	-8%	-8%
COC(=O)N/N=C/c1cn(Cc2ccccc2Cl)c2ccccc12	10%	-15%	4%	u	3%	-1%
O=S(=O)(Nc1ccc(Cl)cc1)c1ccc(NS(=O)(=O)c2ccc3c(c2)OCCO3)cc1	14µM*	14%	x	u	9%	-3%
COc1ccc(O)c(N)c1	11µM*	4.5µM*	0%	13µM*[quencher]	u	10%
CC(=O)Nc1sc(N/N=C\c2ccccc2Cl)nc1-c1cccs1	1%	10%	-15%	4%	-3%	-7%
Cc1ccc(N=C2NC(=O)CS2)cc1	10%	-4%	12%	8%	-1%	-2%
OC[C@H]1NC[C@@H](O)[C@@H]1O	8%	-16%	8%	-17%	3%	-1%
NC(=O)c1ccsc1N	32µM*	20µM*	20µM*	-25%	-4%[53 µM]	0%[53 µM]
COC(=O)c1ccc(-c2ccc(C(c3c(C)[nH][nH]c3=O)c3c(C)[nH][nH]c3=O)o2)cc1	u	5µM*	24%	-26%	-24%	-5%
O=C(Cc1ccc(F)cc1)N1CCC(c2nc3c(nnn3Cc3ccc(F)cc3)c(=O)[nH]2)CC1	3%	-7%	x	-7%	-4%	2%
COc1ccccc1CNc1nc2ccc(C)cc2n2nnnc12	-2%	0%	x	-8%	-1%	-2%
SMILES	Tau FP inhib	Tau fibril ThT	GoLoco inh red	Tau fluor cs	TRb SRC2 PPI	TR SRC2 fluor cs
CCC(=O)N1CCN(c2ccc(NC(=O)c3cc4ccccc4o3)cc2)CC1	2%	2.8µM*	-12%	u	-10%	-6%
CCCN1C(=O)/C(=C/c2ccc(N3CCCC3)c(C)c2)NC1=S	u	u	177%	8.9µM*[quencher]	6%	3%
CCC(C)NC(=O)c1n[nH]c(=O)c2ccccc12 (centres undefined)	6%	-7%	-13%	-3%	-7%	-3%
O=C(NCCC1=CCCCC1)C1CCN(C(=O)N2CCOc3ccccc32)CC1	u	2%	x	2.8µM*[quencher]	0%	u
Cc1nc2ccc(N=NC3=C(O)CCCC3=O)cc2s1	12%	13µM*	4%	-14%	1%	-5%
COC(=O)N/N=C/c1cn(Cc2ccccc2F)c2ccccc12	u	-17%	-5%	u	-7%	-3%
Cc1ccc(-n2nnnc2-c2ccccc2)cc1	4%	-3%	9%	-6%	-4%	0%
COC(=O)c1sc(-c2ccccc2)cc1NC(=O)Nc1ccc(F)cc1	18µM*	-4%	x	u	-6%	-1%
Oc1ccc(/C=N/N2CCOCC2)c(O)c1O	10µM*	8.9µM*	-16%	-27%	-14%	-8%
C=C1C(C(=O)Nc2ccc(OC)cc2)C1C(=O)Nc1ccc(OC)cc1 (centres undefined)	-12%	-3%	13%	-4%	2%	-2%
CCOc1cc(CNc2ccc(S(N)(=O)=O)cc2)cc(Cl)c1OC	-12%	-2%	-8%	-14%	-1%	-2%
CCCCC1=CC2=C(c3ccco3)C(=O)C(C)(OC(=O)c3ccc(OC)cc3)C(=O)C2=CN1CCOC (centres undefined)	-4%[11.6 µM]	u	-3%[14.2 µM]	-5%[11.6 µM]	1%[11.2 µM]	-2%[11.2 µM]
O=C(Nc1ccccc1)Nc1ccc2snnc2c1	u	u	9%	u	14%	-3%
CCOC(=O)c1ccc(CN(Cc2ccc(C)cc2)S(=O)(=O)c2ccc(NC(C)=O)cc2)cc1	11µM*	4%	x	u	7%	0%
CC1=C(C(=O)OC(C)C)C2(O)C(=O)c3ccccc3C2(O)N1 (centres undefined)	u	7.1µM*	-5%	-23%	3%	-4%
O=[N+]([O-])c1ccc(N2CCN(C(=S)Nc3cccc(F)c3)CC2)cc1	-7%	16µM*	20%	u	-2%	-4%
Cc1ccc(/C=[N+](\[O-])c2ccc(N(C)C)cc2)c2nsnc12	32µM*	6.3µM*	6%	u	35µM*	40µM*[fluorescent]
CCN(CC)c1ccc(/C=N/NC(=O)c2ccco2)cc1	8%	u	7%	u	-14%	0%
